Bioassay records (PubChem BioAssay)
Only some compounds are listed: those with a hit (about 3.9% of all), similar ones and a draw of the others.
aSyn 5UTR inh = MLPCN primary screen, SNCA 5' untranslated region; alpha-synuclein 5'UTR reporter, inhibitor activity; inhibition, % (tested at 7.5 µM); 300,000 tested, 0.82% active; AID 1813, 2009; in the data active means inhibition above about 60%;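 further: H4 neuroglioblastoma cells stably carrying SNCA 5'UTR luciferase fusion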
C8 TRAIL sens = viability loss with TRAIL in NB7+C8 cells, primary screen, TRAIL sensitizer project, cell-based, ATPlite luminescence; inhibition (viability loss, TRAIL sensitization), % at 10 µM; 360,000 tested, 1% active;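 active means compounds causing at least 50% loss of cell viability in the single-dose screen, relative to plate controls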
HIF-2a block = HIF-2a reporter inhibitors, primary screen, luminescence, 786-0 RCC cells. inhibition, % at 18.8 µM. 786-0 RCC cells HIF-2a reporter, luciferase luminescence, overnight. AID 624352, 2012. 360,000 tested, 0.72% active;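 active means inhibition of the luminescence signal of 40% or more relative to plate controls, in a single-dose primary screen at 18.75 µM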
TROY NFkB inh = inhibitors of TROY-driven NF-kB signaling, primary screen, Q293 LMP1-TROYcd cells, NF-kB luciferase, uHTS; inhibition, % at 10 µM; AID 1347056, 2019; Q293 LMP1-TROYcd NF-kB luciferase reporter, 4 h; 360,000 tested, 0.98% active;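 active means compounds whose plate-normalised and pattern-corrected inhibition of the luciferase reporter signal at the single screening dose is 50% or more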
HSP90 inh = HSP90 inhibitors, primary screen, cell lysate, luminescence. Heat shock protein HSP 90 (rabbit reticulocyte lysate; luciferase refolding). Rabbit reticulocyte lysate, luciferase refolding luminescence, 3 h. inhibition, % at 5.6 µM. 290,000 tested, 0.91% active. AID 1789, 2009;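 active means inhibition above the screen-wide mean plus 3 SD, computed separately per campaign, cut at about 16% in these data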;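 further: inhibitors lower the luminescence because luciferase stays unfolded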
TWEAK Fn14 block = inhibitors of TWEAK-Fn14 signaling, primary screen, luciferase reporter cells, uHTS | TWEAK-stimulated Fn14 reporter cells, luciferase luminescence, 8 h | inhibition, % at 10 µM | 360,000 tested, 2% active; in the data active means inhibition above about 50%
Large screens that a line does not name were inactive.

Cc1n(CC(O)COC2CCCCC2)c2ccccc2[n+]1C (configuration not stated)	TWEAK Fn14 block 76 (no result: TROY NFkB inh)
CCCn1c(=S)[nH]c2cc(C(=O)N3CCN(C(=O)OCC)CC3)ccc2c1=O	none
CCOC1CCCc2oc(-c3ccc(N(C)C)cc3)c(C(=O)OC)c21 (configuration not stated)	none (no result: aSyn 5UTR inh, HSP90 inh)
O=C(CC[C@H]1O[C@@H](n2ccc(=O)[nH]c2=O)[C@H](O)[C@@H]1O)N[C@H](Cc1ccccc1)C(=O)NCC1CCCCC1	none (no result: aSyn 5UTR inh, HSP90 inh)
Cc1ccc(NC(=O)CSc2ccccc2NC(=O)c2ccccc2)cc1Cl	none
Cc1ccc(N(C)S(=O)(=O)c2cc(-c3cnc(C4CC4)o3)ccc2C)cc1	TROY NFkB inh 56, TWEAK Fn14 block 78
Clc1ccc(CSc2nncn2-c2ccccn2)cc1	none
CCOC(=O)C(C)Oc1nc(Oc2ccccc2)nc(N(C)C)n1 (configuration not stated)	TWEAK Fn14 block 50.4 (no result: TROY NFkB inh)
CCCCOc1ccc(CSC(CC(=O)O)C(=O)O)cc1 (configuration not stated)	TWEAK Fn14 block 69.7 (no result: TROY NFkB inh)
Cc1ccc(S(=O)(=O)NCC(=O)OCC(=O)Nc2ccc3c(c2)OCCO3)cc1	none (no result: aSyn 5UTR inh, HSP90 inh)
Cc1cccc(NC(=O)NCC2CCN(c3ccc(S(=O)(=O)N4CCOCC4)cc3)CC2)c1	TROY NFkB inh 54
COc1cc(C(=O)N/N=C/c2ccc(OC(=O)c3cccc(C)c3)cc2)ccc1O	TROY NFkB inh 51.3
CC(C)C[C@H](NC(=O)c1nc[nH]c1C(=O)NCCCCCNC(=O)OC(C)(C)C)C(=O)OC(C)(C)C	none
O=C(N[C@H]1C/C=C\C[C@@H](CC(=O)N(CCO)Cc2ccccc2)C(=O)NC[C@H](c2ccccc2)OC1=O)OCC1c2ccccc2-c2ccccc21	TWEAK Fn14 block 51 (no result: aSyn 5UTR inh, HSP90 inh)
O=C(Nc1cccc(C(=O)O)c1)/C(=C\c1ccccc1)NC(=O)c1ccco1	none (no result: aSyn 5UTR inh, HSP90 inh)
COc1cc2c(cc1OC)C(C1C(=O)CC(C)(C)CC1=O)N(C(=O)CCl)CC2 (configuration not stated)	none
Cc1cccc(NC(=O)/C(C#N)=C\c2ccc(C(=O)O)cc2)c1	none
COc1ccc(C(=O)NCCn2cc(SCC(=O)NCc3ccco3)c3ccccc32)cc1	TROY NFkB inh 63.7, HSP90 inh 59.4
N#Cc1c(-c2ccccc2)nc(-c2ccccc2)nc1N1CCOCC1	TWEAK Fn14 block 79 (no result: TROY NFkB inh)
CC(C)CN1C(=O)C(=O)N(CC(=O)NCCCc2ccccc2)C1=O	none (no result: aSyn 5UTR inh, HSP90 inh)
O=C(N/N=C/c1c(O)ccc2ccccc12)c1cccc(C(F)(F)F)c1	aSyn 5UTR inh 110.8
COc1ccccc1Cc1c(-c2ccc(Cl)cc2)nc2ccc(Br)cn12	none (no result: aSyn 5UTR inh, HSP90 inh)
Cc1c(NC(=O)c2cccc(NC(=O)COc3ccccc3)c2)c(=O)n(-c2ccccc2)n1C	none (no result: aSyn 5UTR inh, HSP90 inh)
O=C(Nc1ccc(Oc2ccc(Cl)cc2)c(Cl)c1)c1cc(I)cc(I)c1O	TROY NFkB inh 72, TWEAK Fn14 block 57
Cn1c(=O)c2ncn(CC(=O)Nc3cccc(-c4nc5ccccc5s4)c3)c2n(C)c1=O	TWEAK Fn14 block 66.8 (no result: aSyn 5UTR inh)
COc1ccc2[nH]c3c(C)c4ccncc4c(C)c3c2c1	aSyn 5UTR inh 109, TWEAK Fn14 block 54
C=CCOC(=O)Nc1nc(CCNC(=O)OCc2ccccc2)c(C(=O)O)s1	none (no result: aSyn 5UTR inh, TROY NFkB inh, HSP90 inh, TWEAK Fn14 block)
O=C(Nc1ccc(Cl)c(Cl)c1)Nc1ccc(N2CCCC2)c(S(=O)(=O)Nc2ccccc2Cl)c1	aSyn 5UTR inh 95.2, TWEAK Fn14 block 68.3
CCOC(=O)[C@H]1[C@H]2COc3ccc(Br)cc3[C@H]2N2C(=O)CN(Cc3ccc(C)cc3)C(=O)[C@@]12C	none (no result: aSyn 5UTR inh, HSP90 inh)
NC(=O)c1ccccc1NC(=O)COc1ccc(Cl)cc1	none
COc1ccc(N=C2S/C(=C\c3ccc(OCC(=O)O)cc3)C(=O)N2CCc2c[nH]c3ccccc23)cc1	none
CC1(C2CC2)NC(=O)N(CC(=O)Nc2ccccc2F)C1=O (configuration not stated)	none (no result: aSyn 5UTR inh, HSP90 inh)
COC(=O)c1ccc(/C=N/Nc2nc(-c3ccccc3)cs2)cc1	none
COc1ccc(C(=O)NN(C)c2nc(C(F)(F)F)nc3ccccc23)cc1	TROY NFkB inh 55, TWEAK Fn14 block 52
CC(C)c1ccc(S(=O)(=O)/N=C2/C=C(Sc3ncn[nH]3)C(=O)c3ccccc32)cc1	HIF-2a block 49, TROY NFkB inh 62, HSP90 inh 60, TWEAK Fn14 block 92 (no result: aSyn 5UTR inh)
